Gli-Sufu block – antagonists of Gli-Sufu signaling | 340,000 tested, 0.74% active | inhibition, % at 5 µM | AID 588413 | Sufu-KO-LIGHT fibroblasts, Gli luciferase reporter luminescence;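 active means inhibition above about 55%, limit read from the data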;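 further: 0% = DMSO-treated cells and 100% = wells with medium but no cells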
SRC3 inh – inhibits human SRC3 coactivator. HEK293 GAL4-SRC3 luciferase reporter, luminescence. 360,000 tested, 0.17% active. inhibition, % at 3.6 µM. Q9Y6Q9. AID 588352;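 active means inhibition above a per-campaign cutoff, the mean of all compounds plus 3 SD, cut at about 60% in these data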;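 further: 0% = DMSO-treated cells and 100% = gossypol-treated cells at 36 µM; higher means less SRC3-driven luciferase light from the GAL4 reporter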
NR5A2 inv ag – suppresses constitutive activity of human LRH-1. O00482. HEK293T StAR-luciferase reporter, LRH-1 transfected, 24 h. inhibition, % at 3.6 µM. 360,000 tested, 0.13% active. AID 602396;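 active means inhibition above the mean inhibition of all tested compounds plus 3 SD, cut at about 73% in these data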;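 further: 0% = DMSO wells and 100% = reporter-only cells lacking LRH-1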
Shn3 inh set2 – reduces Shn3 3'UTR luciferase signal in osteoblasts | Clone20 osteoblast Shn3 3'UTR firefly luciferase, 24 h | inhibition, % at 12.5 µM | 360,000 tested, 0.52% active | AID 588674;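 active means mean inhibition of at least 75% with every replicate also reaching 75%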;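 further: 0% = median of neutral control wells and 100% = pilot-screen positive control compound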
NCOA1 inh – human NCOA1 inhibition. inhibition, % at 3.6 µM. Q15788. 360,000 tested, 0.12% active. HEK293 GAL4-SRC1 luciferase reporter, luminescence;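 active means inhibition above the campaign mean plus 3 SD, with each screening campaign given its own cutoff, cut at about 60% in these data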;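 further: 0% = DMSO treated cells and 100% = gossypol at 36 µM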
NCOA2 inhibitor – human SRC2 (NCOA2) inhibition; HEK293 GAL4-SRC2 luciferase reporter, luminescence; Q15596; inhibition, % at 9 µM; 370,000 tested, 0.17% active;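 active means inhibition above the mean inhibition of all tested compounds plus 3 SD, set per campaign, cut at about 52% in these data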;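 further: 0% = DMSO treated cells and 100% = cells given Gossypol at 36 µM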
* hit, by the source's call. Only some compounds are listed: those with a hit (about 1.1% of all), similar ones and a draw of the others.

What do the screens show for `CN(C)S(=O)(=O)c1ccc(C(=O)Nc2nc(-c3cc4ccccc4o3)cs2)cc1`?
Gli-Sufu block: 50; SRC3 inh: -9; NR5A2 inv ag: 1; Shn3 inh set2: 62; NCOA1 inh: -10; NCOA2 inhibitor: -11

Results for Cc1cccc(CCNC(=O)c2ccc(Sc3ccccc3Cl)c([N+](=O)[O-])c2)c1 ?
NCOA2 inhibitor: 14

How did COc1cccc(S(=O)(=O)Nc2ccc(C(=O)Nc3ccncc3)cc2)c1 do in these assays?
Gli-Sufu block: 0; SRC3 inh: 25; NR5A2 inv ag: 1; Shn3 inh set2: 26; NCOA1 inh: -112; NCOA2 inhibitor: 5

Results for CCOC(=O)c1cnc(-n2nc(C)cc2C)nc1NC ?
Gli-Sufu block: -22; SRC3 inh: -8; NR5A2 inv ag: -5; Shn3 inh set2: -31; NCOA1 inh: -20; NCOA2 inhibitor: -1

Results for COc1cc(NC(=O)CN2C(=O)CN(C)C2=O)c(C)cc1[N+](=O)[O-] ?
Gli-Sufu block: 0; SRC3 inh: 6; NR5A2 inv ag: 24; Shn3 inh set2: 10; NCOA1 inh: -6; NCOA2 inhibitor: -32

Results for COc1ccc(N(CC(=O)NCCSc2ccccn2)S(=O)(=O)c2ccc(C)cc2)cc1OC ?
Gli-Sufu block: 27; SRC3 inh: -4; NR5A2 inv ag: 6; Shn3 inh set2: 8; NCOA1 inh: 1; NCOA2 inhibitor: 9

How did CCOc1ccccc1NC(=O)/C(C#N)=C/c1c(C)nn(-c2ccc(F)cc2)c1Cl do in these assays?
Gli-Sufu block: 13; SRC3 inh: 3; NR5A2 inv ag: 10; Shn3 inh set2: -4; NCOA1 inh: -1; NCOA2 inhibitor: 1

How did CCOc1ccc(-n2c(SCC(=O)Nc3ccccc3-c3ccccc3)nnc2-c2ccncc2)cc1 do in these assays?
NCOA2 inhibitor: -1

Results for COc1ccc(NC(=O)c2cc3c(C)nn(-c4ccccc4)c3s2)cc1 ?
NCOA2 inhibitor: 15

Results for CC(=O)OCC(=O)[C@@]1(O)CC[C@H]2[C@@H]3CCC4=CC(=O)CC[C@]4(C)[C@H]3C(=O)C[C@@]21C ?
Gli-Sufu block: 7; SRC3 inh: -10; NR5A2 inv ag: -19; Shn3 inh set2: 88*; NCOA1 inh: -19; NCOA2 inhibitor: -44

Results for C=CCN1[C@H](C)COc2cccc(F)c2S1(=O)=O ?
NCOA2 inhibitor: -1

Results for CCCC[C@H](C(=O)N(C)c1ccccc1)[C@@H](O)c1ccc(Cl)cc1 ?
NCOA2 inhibitor: -4

How did CCc1ccc(-c2nc(CS(=O)CC(=O)NCc3ccccc3)c(C)o2)cc1 (stereo unspecified) do in these assays?
Gli-Sufu block: 23; SRC3 inh: -7; NR5A2 inv ag: 24; Shn3 inh set2: 16; NCOA1 inh: 10; NCOA2 inhibitor: 55*

How did Cc1cc(=O)n2c3c(c4c(cc13)c(CN(C)C)cc(=O)n4C)OC2 do in these assays?
Gli-Sufu block: -2; SRC3 inh: -4; NR5A2 inv ag: 15; Shn3 inh set2: -23; NCOA1 inh: -13; NCOA2 inhibitor: 58*

Results for CC1CCC2(CC1)CCN(CCCOC(=O)NCc1ccc(Cl)cc1)C2=O (stereo unspecified) ?
NCOA2 inhibitor: 21

Results for COc1ccc2cc3cc(C(=O)Nc4cc(OC)c(OC)c(OC)c4)oc3nc2c1 ?
Gli-Sufu block: 11; SRC3 inh: 45; NR5A2 inv ag: 46; Shn3 inh set2: 29; NCOA1 inh: 63*; NCOA2 inhibitor: 24

What do the screens show for `Cc1ccc2nc(/C(C#N)=C\c3ccc([N+](=O)[O-])o3)[nH]c2c1`?
SRC3 inh: -24; NR5A2 inv ag: 1; Shn3 inh set2: 99*; NCOA1 inh: -18; NCOA2 inhibitor: -10

Results for CCOC(=O)N1CCC(NC(=O)C2CCCN(Cc3nc(-c4cccc(C)c4)oc3C)C2)CC1 (stereo unspecified) ?
Gli-Sufu block: 48; SRC3 inh: 31; NR5A2 inv ag: 3; Shn3 inh set2: 86*; NCOA1 inh: 14; NCOA2 inhibitor: 8

What do the screens show for `COc1cccc(/C=N\N2CCN(c3ccc(C)cc3)CC2)c1O`?
NCOA2 inhibitor: -12

What do the screens show for `CCCCOc1ccc(Br)cc1/C(C)=N/NC1=NCCN1`?
Gli-Sufu block: -62; SRC3 inh: 23; NR5A2 inv ag: 28; Shn3 inh set2: 88*; NCOA1 inh: 10; NCOA2 inhibitor: 17

Results for C[C@H]1CCCN1c1ccc2c(c1)OCCCN(C1CC1)S2(=O)=O ?
NCOA2 inhibitor: 12

How did Oc1ccc(N=Nc2ccc3c(c2)OCCO3)c2ncccc12 do in these assays?
Gli-Sufu block: 40; SRC3 inh: 44; NR5A2 inv ag: 15; Shn3 inh set2: 95*; NCOA1 inh: 50; NCOA2 inhibitor: 57*

How did CC(C)(C)c1ccc(/C=N/Nc2cccc(C(=O)O)c2)cc1 do in these assays?
Gli-Sufu block: -270; SRC3 inh: -170; NR5A2 inv ag: -325; Shn3 inh set2: 22; NCOA1 inh: -168; NCOA2 inhibitor: -62

Results for Cc1cnc(NC(=O)CCCc2nc3ccccc3s2)s1 ?
Gli-Sufu block: -79; SRC3 inh: 15; NR5A2 inv ag: 83*; Shn3 inh set2: -47; NCOA1 inh: -14; NCOA2 inhibitor: 21

What do the screens show for `CCCc1nc2c(=O)n(C)c(=O)nc-2n(C)n1`?
Gli-Sufu block: 59*; SRC3 inh: 90*; NR5A2 inv ag: 89*; Shn3 inh set2: 97*; NCOA1 inh: 87*; NCOA2 inhibitor: 67*

What do the screens show for `COc1ccc(S[C@]2(C(=O)NCc3ccccc3)CC(=O)N[C@@H]2c2ccc(OC)cc2)cc1`?
NCOA2 inhibitor: -3

Results for C=C1C(=O)O[C@H]2C[C@H]1[C@@H](OC(C)=O)C/C(C)=C/CC/C(C)=C\CC[C@]2(C)O ?
Gli-Sufu block: -5; SRC3 inh: 72*; NR5A2 inv ag: 41; Shn3 inh set2: 71; NCOA1 inh: 33; NCOA2 inhibitor: 44

What do the screens show for `CN(C)Cc1c(C(=O)N/N=C/c2cccc(OCc3c(F)cccc3Cl)c2)nnn1-c1nonc1N`?
Gli-Sufu block: 67*; SRC3 inh: -21; NR5A2 inv ag: -4; Shn3 inh set2: 81; NCOA1 inh: 10; NCOA2 inhibitor: 13

What do the screens show for `COC(=O)c1ccc(Cn2ccc3ccc(-c4ccc5ccn(C(=O)c6ccccc6C)c5c4)cc32)cc1`?
NCOA2 inhibitor: 3

How did Fc1cccc(CNC(=S)OC2CCC23CCC(c2ccccc2)CC3)c1 (stereo unspecified) do in these assays?
NCOA2 inhibitor: -12

Results for CCOC(=O)c1cc2sccc2n1CC(=O)N1CCc2ccccc21 ?
Gli-Sufu block: 30; SRC3 inh: 67*; NR5A2 inv ag: 0; Shn3 inh set2: 48; NCOA1 inh: 39; NCOA2 inhibitor: -3

Screening results deposited in PubChem BioAssay by several laboratories.
